Measured values taken from PubChem BioAssay AID1159580 (chemical genetic matrix, 2015).
Where “and” joins values, the source holds several entries; their conditions need not be identical. Equal entries are not always repeated. About 2,000 (36%) of roughly 5,500 compounds were called active. About 18% were inconclusive and are not listed. Rule as the data show it: active = normalized growth mostly below about 0.91 (no sharp cut-off); inconclusive = no clear call, values can overlap the other calls; inactive = mostly above about 0.92. The list shows a part of the results.

Assay: chemical genetic growth profiling, strain panel (AID 1159580);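 also: tested at 20 µM; growth read once vehicle control cultures reached saturation at 30 °C; 1 = growth at the plate median or of vehicle wells; lower values mean less growth of the strain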
Conditions: S. cerevisiae deletion strains, growth OD

Measured: normalized growth

CCN(CC)CCNC(=O)c1cc(Cl)c(N)cc1OC
inactive: locus YAL013W, strain DEP1, active compounds read low 1.01 | locus YAL021C, strain ccr4, active compounds read low 0.992 | locus YAL026C, strain drs2, active compounds read low 0.998 | locus YAL030W, strain snc1, active compounds read low 0.974 | locus YAL040C, strain CLN3, active compounds read low 0.981 | locus YBL061C, strain skt5, active compounds read low 0.976 | locus YBR009C, strain hhf1, active compounds read low 0.987 | locus YBR021W, strain FUR4, active compounds read low 1.02 | locus YBR023C, strain chs3, active compounds read low 0.984 | locus YBR171W, strain sec66, active compounds read low 0.979 | locus YBR229C, strain ROT2, active compounds read low 1.01 | locus YBR231C, strain swc5, active compounds read low 0.996 | locus YBR279W, strain paf1, active compounds read low 0.992 | locus YCL011C, strain gbp2, active compounds read low 0.94 | locus YCL016C, strain dcc1, active compounds read low 0.948 | locus YCL029C, strain bik1, active compounds read low 0.993 | locus YCL061C, strain MRC1 (second series), active compounds read low 1.01 | locus YCL061C, strain MRC1, active compounds read low 0.988 | locus YCL069W, strain vba3, active compounds read low 0.985 | locus YCR088W, strain abp1, active compounds read low 0.991 | locus YDL005C, strain med2, active compounds read low 0.986 | locus YDL035C, strain GPR1, active compounds read low 1.01 | locus YDL040C, strain nat1, active compounds read low 0.988 | locus YDL074C, strain BRE1, active compounds read low 1.02 | locus YDL101C, strain DUN1, active compounds read low 1 | locus YDL134C, strain PPH21, active compounds read low 1.01 | locus YDL185W, strain tfp1, active compounds read low 0.996 | locus YDL192W, strain arf1, active compounds read low 1.01 | locus YDR001C, strain nth1, active compounds read low 0.968 | locus YDR069C, strain doa4, active compounds read low 0.962 | locus YDR101C, strain arx1, active compounds read low 0.985 | locus YDR137W, strain rgp1, active compounds read low 0.967 | locus YDR150W, strain NUM1, active compounds read low 1.02 and 1.01 | locus YDR159W, strain sac3, active compounds read low 1.01 | locus YDR162C, strain NBP2, active compounds read low 1.01 | locus YDR195W, strain ref2 0.974 | locus YDR297W, strain sur2, active compounds read low 0.984 | locus YDR318W, strain mcm21, active compounds read low 0.996 | locus YDR334W, strain swr1, active compounds read low 0.93 | locus YDR335W, strain msn5, active compounds read low 0.976 | locus YDR363W, strain ESC2, active compounds read low 1.02 | locus YDR388W, active compounds read low 0.995 | locus YDR392W, strain spt3, active compounds read low 0.975 | locus YDR502C, strain sam2, active compounds read low 0.988 | locus YEL003W, strain gim4, active compounds read low 0.994 | locus YEL037C, strain rad23, active compounds read low 0.976 | locus YEL061C, strain CIN8 (second series), active compounds read low 0.978 | locus YEL061C, strain CIN8, active compounds read low 1.01 | locus YER002W, strain NOP16, active compounds read low 0.994 | locus YER015W, strain faa2, active compounds read low 0.979 | locus YER016W, strain bim1, active compounds read low 0.994 | locus YER110C, active compounds read low 0.994 | locus YER111C, strain swi4, active compounds read low 0.988 | locus YER155C, strain BEM2 (second series), active compounds read low 1.03 | locus YER155C, strain BEM2, active compounds read low 0.999 | locus YER167W, strain BCK2, active compounds read low 1.01 | locus YFR010W, strain ubp6, active compounds read low 0.969 | locus YGL078C, strain dbp3, active compounds read low 0.997 | locus YGL086W, strain mad1, active compounds read low 0.993 | locus YGL167C, strain pmr1, active compounds read low 0.972 | locus YGL173C, strain kem1, active compounds read low 0.98 | locus YGL227W, strain vid30, active compounds read low 0.977 | locus YGL240W, strain doc1, active compounds read low 1.01 | locus YGL248W, strain PDE1, active compounds read low 1.01 | locus YGL253W, strain hxk2, active compounds read low 0.981 | locus YGR078C, strain PAC10, active compounds read low 1.02 | locus YGR135W, strain pre9, active compounds read low 0.998 | locus YGR229C, strain SMI1, active compounds read low 1.01 and 1.02 | locus YGR252W, strain gcn5, active compounds read low 0.958 | locus YHR013C, strain ard1, active compounds read low 0.955 | locus YHR027C, strain rpn1, active compounds read low 0.963 | locus YHR030C, strain SLT2, active compounds read low 1.01 and 1.07 | locus YHR079C, strain IRE1 (second series), active compounds read low 0.994 | locus YHR079C, strain IRE1, active compounds read low 1.07 | locus YHR094C, strain hxt1, active compounds read low 0.992 | locus YHR129C, strain ARP1, active compounds read low 1 | locus YHR142W, strain chs7, active compounds read low 0.939 | locus YHR200W, strain rpn10, active compounds read low 0.994 | locus YIL066C, strain RNR3, active compounds read low 1.02 | locus YIL073C, strain SPO22, active compounds read low 1.02 | locus YIL125W, strain kgd1, active compounds read low 0.993 | locus YIR030C, strain dcg1, active compounds read low 1 | locus YJL092W, strain hpr5, active compounds read low 0.978 | locus YJL095W, strain BCK1 (second series), active compounds read low 0.978 | locus YJL095W, strain BCK1, active compounds read low 1 and 1.04 | locus YJL115W, strain asf1, active compounds read low 0.953 | locus YJL129C, strain trk1, active compounds read low 0.997 | locus YJL134W, strain LCB3, active compounds read low 1.01 | locus YJL154C, strain vps35, active compounds read low 0.971 | locus YJL164C, strain tpk1, active compounds read low 1.01 | locus YJL166W, strain qcr8, active compounds read low 0.956 | locus YJL168C, strain set2, active compounds read low 0.992 | locus YJL187C, strain SWE1 (second series), active compounds read low 1.02 | locus YJL187C, strain SWE1, active compounds read low 0.989 | locus YJR043C, strain POL32, active compounds read low 0.996 | locus YJR066W, strain TOR1, active compounds read low 1
